SMILES strings stand for the structures. Screen size: about 3,300 compounds; about 280 (8.5%) were called active. Shown is part of a subset that was picked to be rich in actives. Unmarked numbers belong to inactive results.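 How the source made its calls: active means mean growth inhibition over the two runs of 50% or more; inactive means mean growth inhibition under 50%.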

This experiment in a line: A549 NSCLC cell proliferation inhibitors – ATP luminescence, human non-small cell lung line, primary screen (AID 371).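 Further: compound exposure lasted 72 h before the ATP read; 0% = untreated cell signal and 100% = no luminescence left.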 The following applies: at 10 µM, stronger effect = higher value.
In the case of `CN1CCN(CCCCOc2ccc(F)cc2)CC1`, the growth inhibition is 3.19%.
With `COc1ccc(Oc2nc3c(c(=O)n(C)c(=O)n3C)n2Cc2cccc(OC)c2)cc1`, the growth inhibition is 27.7%.
In the case of `CC1(C)Cc2c(C#N)c(N3CCN(C(=O)c4ccccc4)CC3)nc(-c3ccco3)c2CS1`, the growth inhibition is 12.2%.
Under `Fc1ccccc1-c1nc(N2CCCCC2)c2ccccc2n1` stands 47.5%; under `CCOC(=O)C1=C(C)NC(SCC(=O)Nc2nc(C)cs2)=C(C#N)C1c1cccs1` (centres undefined), 86.8% (active); under `Cc1ccc(Cn2ncc3c(N4CCN(c5ccc(C)cc5)CC4)ncnc32)cc1`, 30.8%.
In the case of `CN(Cc1ccccc1)c1ncnc2ccc(Br)cc12` it was 55.5% (active).
Regarding `COC(=O)NCC12CC3CC(C1)CC(CNC(=O)OC)(C3)C2`, the growth inhibition is 2.32%.
In the case of `COc1cc(-c2nn3c(C4CCCCC4)nnc3s2)cc(OC)c1OC` it was 18.1%; in that of `COc1ccc(OC)c(C2C(C(=O)c3sc(C)nc3C)=C(O)C(=O)N2CCN2CCOCC2)c1` (centres undefined), 5.82%; in that of `N#CC1=C(SCC(=O)c2ccc(Cl)cc2)NC2=C(C(=O)CCC2)C1c1ccco1` (centres undefined), 80% (active).
In the case of `CN(C)CCCn1c(NC(=O)C2CCCCC2)nc2ccccc21` it was 1.53%; in that of `COc1cc(/C=C/C(=O)CC(=O)/C=C/c2ccc(O)c(OC)c2)ccc1O`, 75.3% (active); in that of `c1ccc(-c2nnc3sc(Cc4cccs4)nn23)cc1`, 21.9%.
Regarding `COc1ccc(C2N3CC4(C)CN2CC(C)(C3)C4O)cc1OC` (centres undefined), the growth inhibition was 0.13%.
Turning to `Oc1c(I)cc(Cl)c2cccnc12`, the growth inhibition was 68.5% (active).
For `Cn1c(=O)c2c(nc(NCc3ccco3)n2CCc2ccccc2)n(C)c1=O`, the growth inhibition is 34.5%.
In the case of `CCN(CC)CCCN1C(=O)C(=O)/C(=C(/O)c2ccc(OC)cc2)C1c1ccco1` (centres undefined) it was 1.94%; in that of `CC1(C)Cc2c(c(-c3ccccc3)nc(N3CCCC3)c2C(N)=O)CO1`, 7.2%.
Under `NC(=O)/C(=N\O)c1ccccc1` stands 2.31%.
In the case of `CC1(C)Cc2ccccc2-c2c1c(=O)n(-c1ccccc1)c1nnnn21` it was 3.31%; in that of `CCOC(=O)c1ccc(N2CC(O)=C(c3nc4ccccc4c(=O)[nH]3)C2=N)cc1`, 2.08%.
With `Cc1cccc(-c2nc(C#N)c(NC3CCCCC3)o2)c1`, the growth inhibition is 34.3%.
In the case of `COC(=O)C(NC(=O)c1ccco1)(Nc1ccc(Br)cn1)C(F)(F)F` (centres undefined) it was 22.7%.
Under `OC(CNCCCN1CCCCC1)COc1ccccc1` (centres undefined) stands 4.57%.
Consider `CCOc1ccc(NC(=O)c2nn(C)cc2Br)cc1`, for which the growth inhibition is 20.1%.
Under `CCCOC(=O)C1[C@H]2C(=O)N(Cc3ccco3)C[C@]23C=C[C@H]1O3` (some centres undefined) stands 9.74%; under `COC(=O)c1cc(S(=O)(=O)N2CCOCC2)c(N2CCOCC2)cc1N1CCOCC1`, 8.19%.
In the case of `COc1cc(S(=O)(=O)N2CCN(C)CC2)c(OC)cc1Br` it was 6.26%; in that of `C=C(C)CN1CCN(c2c(CCC#N)c(C)c(C#N)c3nc4ccccc4n23)CC1`, 25.9%; in that of `Cc1ccc2cc(CNC(C)C)c(=O)[nH]c2c1`, 2.25%.
Under `CC(NC(=O)OCc1ccccc1)C(=O)OCN1C(=O)c2ccccc2C1=O` (centres undefined) stands 2.01%.
As to `Cc1ccc(-n2ncc3c(N4CCC(C(N)=O)CC4)ncnc32)c(C)c1`, the growth inhibition was 7.75%.
In the case of `C=C(C)CSC1=C(C#N)C(c2ccsc2)CC(=O)N1` (centres undefined) it was 11.7%; in that of `CC(C)N=c1cc2n(-c3ccc(Cl)cc3)c3ccccc3nc-2cc1Nc1ccc(Cl)cc1`, 92.5% (active).
For `CC(C)(C)C1CCC2(CC1)C(C#N)=C(SCC(=O)Nc1ccccc1)NC(=O)C2C#N` (centres undefined), the growth inhibition was 70.2% (active).
In the case of `c1ccc2c(c1)CCN(c1ncnc3c1[nH]c1ccccc13)C2` it was 77.4% (active); in that of `CCOC(=O)c1[nH]c2ccc(Br)cc2c1NC(=O)CCN1CCC(C(=O)OCC)CC1`, 41.5%; in that of `Cc1cccc2c1NC(C)CC2C` (centres undefined), 0.83%.
In the case of `COc1ccc(-c2onc(C)c2-c2ccccc2)c(O)c1`, the growth inhibition is 52.1% (active).
Consider `Cc1cc2c(c(=O)o1)C(Cc1ccccc1)C(C#N)=C(N)O2` (centres undefined), for which the growth inhibition was -0.57%.
Under `O=C1CC(c2ccco2)CC(O)=C1C=Nc1cc(Cl)ccc1O` (centres undefined) stands 52.3% (active); under `COC(=O)CN(c1nc(C)cc(OC)n1)S(=O)(=O)c1ccccc1`, 12.9%; under `CC12CN3CC(=O)N4CC5(C)CN(CC(C)(C4)C5=O)C(=O)CN(C1)CC(C)(C3)C2=O`, 1.18%.
In the case of `Cc1nnc(N2CCOCC2)c2ccccc12` it was -0.2%; in that of `CCCc1cc(NCCN2CCOCC2)n2c(nc3ccccc32)c1C#N`, 6.32%; in that of `CCOC(=O)C1=Nc2ccccc2C1=[N+]=[N-]`, 61.3% (active).
On to `Cc1nnc(SCC(=O)N2CCOCC2)c2ccccc12`, for which the growth inhibition is -4.15%.
In the case of `COCCCN1C(=O)C(O)=C(C(=O)c2ccco2)C1c1ccc(Br)cc1` (centres undefined) it was 2.73%.
In the case of `O=C(c1cccc(Cl)c1)N1CCN(C(=O)c2ccccc2F)CC1` it was 0.26%.
In the case of `COCCc1ccc(OCC(O)CNC(C)C)cc1` (centres undefined) it was 1.47%; in that of `CC1(C)Cc2c(c(N3CCOCC3)nc3sc4c(NCc5ccco5)nnnc4c23)CS1`, 32.9%.
As to `CCC(=O)Nc1nc2ccccc2n1CCN(C)C`, the growth inhibition is 4.62%.
On to `Cc1ccc(OCC(=O)N2CCC(N3CCCCCC3)CC2)cc1`, for which the growth inhibition is 0.02%.
In the case of `O=C(NC1CCCCC1)N1CCSC1=Nc1ccccc1` it was 83.3% (active).
Under `C=CCc1cccc(/C=N/c2ncn[nH]2)c1O` stands 0.97%; under `N#CC1=C(N)N(c2ccccc2)C(c2ccccc2)C1(C#N)C#N` (centres undefined), 21.4%.
Under `CC(C)C1Cc2c(sc3c2c(=O)n(Cc2ccccc2)c2nncn32)CO1` (centres undefined) stands 25.2%; under `c1ccc(-c2nnc3n2N=C(c2ccc4c(c2)OCO4)CS3)nc1`, 13.4%; under `O=c1cc(-c2ccco2)nc(-c2cccs2)o1`, 15%.
As for `COCCCNc1nc2c(c(=O)[nH]c(=O)n2C)n1CC(O)COc1ccccc1` (centres undefined), the growth inhibition was 13.7%.
For the compound `C=CCOc1nc(-c2ccncc2)nc2ccccc12`, the growth inhibition was 18.5%.
For `Cc1ccc(CNC(=O)c2cc3c(=O)n4ccccc4nc3n(Cc3ccco3)c2=N)cc1`, the growth inhibition is 92.5% (active).
Under `CCOC(=O)N1CCN(C(=O)c2cn(CC)c3cc(N4CCN(C)CC4)c(F)cc3c2=O)CC1` stands 0.65%; under `Cc1ccc(-n2ncc3c(NCCCOC(C)C)ncnc32)c(C)c1`, 21.4%; under `O=C(O)c1ccc(COc2c(F)c(F)c(F)c(F)c2F)o1`, 3.65%.
Regarding `COc1ccc(CC(=O)OCN2C(=O)c3ccccc3C2=O)cc1`, the growth inhibition is 2.96%.
`CCc1nc(N2CCN(C(=O)c3ccccc3)CC2)c(C#N)c2c1COC(C)(C)C2`: the growth inhibition was 36.6%.
Under `Cn1c(Cn2cnc(Cl)c2Cl)nc2ccccc21` stands -4.26%.
Under `Cc1nc2sc(C)c(C)c2c(=O)o1` stands 3.93%.
Under `Cc1nn(CC(=O)N2CCOCC2)c(=O)c2ccccc12` stands 2.14%.
For the compound `C=CCNc1nc(N2CCCCC2)c(C#N)c2c1CN(Cc1ccccc1)CC2`, the growth inhibition was 37.1%.
`COc1cc(NC2=CC(=O)CC(C)(C)C2)cc(OC)c1OC`: the growth inhibition is 3.91%.
Under `CCOC(=O)c1c(C)[nH]c(/C(C)=N/O)c1C` stands 12.8%; under `CC(=O)O[C@]1(C(C)=O)CC[C@H]2[C@@H]3C=C(Cl)C4=CC(=O)CC[C@]4(C)[C@H]3CC[C@@]21C`, 52.6% (active).
In the case of `CCOc1ccc(S(=O)(=O)N(C)CCO)cc1-c1nc2c(C(C)(C)C)nn(C)c2c(=O)[nH]1` it was 22%; in that of `Cc1cccc(-n2ncc3c(NCCN4CCOCC4)ncnc32)c1`, 4.3%.
Under `CCCN(CCC)c1nc2ccccc2nc1C(C#N)C(=O)OC(C)COC` (centres undefined) stands 52.1% (active); under `N#Cc1nc(-c2cccs2)oc1NCc1ccccc1`, 37.1%; under `CC(C)Cc1nc(N2CCOCC2)c(C#N)c2c1CCC2`, 4.59%.
Turning to `CC(=O)Oc1ccc2c(C)cc(=O)[nH]c2c1`, the growth inhibition was 10.7%.
In the case of `CCN(CC)c1nc(-c2cccc(OC)c2O)nc2ccccc12` it was 13.8%; in that of `CCOc1ccc(C2=Nn3c(nnc3-c3ccccn3)SC2)cc1`, 42.3%.
Under `Cc1sc(-n2c(C)cc(/C=N/n3cnnc3)c2C)c(C#N)c1C` stands 19.6%; under `COc1cccc(C2=CC(c3ccc(N(C)C)cc3)n3nnnc3N2)c1` (centres undefined), 58.6% (active).
In the case of `O=C1CC(NCc2ccncc2)C(=O)N1c1ccc(Cl)cc1` (centres undefined), the growth inhibition is -4.36%.
Under `CC(C)(C)NCc1cc2ccccc2[nH]c1=O` stands 4.01%.
Under `NS(=O)(=O)c1ccc(C(=O)O)cc1` stands -6.06%; under `Cc1ccsc1C1NC(=O)c2c(sc3c2CCCC3)N1` (centres undefined), 45.3%; under `Cc1ccccc1N1C(=O)CC(Sc2nnc(-c3ccccc3)o2)C1=O` (centres undefined), 56.6% (active).
In the case of `O=C(NC1CCCCC1)Nn1c(-c2ccccc2)nc2ccccc2c1=O` it was 5.81%; in that of `CC(C)c1nc(NCCN2CCOCC2)c(C#N)c2c1COC(C)(C)C2`, 20.7%.
Turning to `CCC1CCCCN1c1nc(-c2cccc(OC)c2O)nc2ccccc12` (centres undefined), the growth inhibition was 45%.
For the compound `Cc1ccc(C(C)C)c(OCCNc2nc3c(c(=O)n(C)c(=O)n3C)n2C)c1`, the growth inhibition was 20.2%.
Under `O=C(O)C1CSC(CCc2ccccc2)N1` (centres undefined) stands 5.85%; under `CCc1oc2ccccc2c1C(=O)c1cc(Br)c(O)c(Br)c1`, 67.4% (active); under `O=C(NCC(F)(F)F)Nc1nnc(C(F)(F)F)s1`, 17.9%.
In the case of `CCOC(=O)C1=C(C)NC(=O)NC1c1ccc2c(c1)OCO2` (centres undefined) it was 5.16%.
In the case of `CCc1ccccc1NC(=O)CSC1=C(C#N)C(c2ccc(O)c(OC)c2)C2=C(CCCC2=O)N1` (centres undefined) it was 35%.

The values are drawn from PubChem BioAssay AID371 (SRMLSC, 2006).
